Screens from PubChem.
hgDAF12 agonist = H. glycines DAF-12 receptor agonists, primary screen, cell-based, luminescence, HEK293, GAL4 fusion, UAS-luciferase | Nuclear hormone receptor DAF-12 (Heterodera glycines), GAL4 fusion | HEK293 GAL4-hgDAF12 UAS-luciferase reporter, agonist luminescence; normalized to butyrate control | activation, % at 6.8 µM | 370,000 tested, 1.8% active | AID 687014, 2013;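 active = activation above a cutoff set at the mean of all screened compounds plus 3 SD, cut at about 10% in these data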
DAX1 inh-1 = DAX1 (NR0B1) inhibitors on StAR promoter, primary screen, cell-based, luminescence, SF-1 (NR5A1), full-length DAX-1; HEK293T StAR-luciferase reporter, SF-1/DAX-1 repression relief; inhibition, % at 6.8 µM; 370,000 tested, 1.1% active; AID 652010, 2013;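 active = inhibition above the mean over all tested compounds plus 3 SD, cut at about 3.6% in these data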;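 note: higher inhibition means more luminescence from relief of DAX-1 repression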
ssDAF-12 act = S. stercoralis DAF-12 nuclear receptor activators, primary screen, cell-based, luminescence, HEK293, GRIP1 co-expression, lit1-tk-luc; Nuclear hormone receptor DAF-12 (Strongyloides stercoralis); HEK293 ssDAF-12/GRIP1 lit1-tk-luc reporter; % of 3 µM dafachronic acid response; activation, % at 6.8 µM; 370,000 tested, 1% active; AID 652126, 2013;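 active = activation above the mean over all tested compounds plus 3 SD, cut at about 0.9% in these data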
AHR act = AHR activators, primary screen, cell-based, luminescence, luciferase reporter, human; Aryl hydrocarbon receptor (Homo sapiens), P35869; AHR-responsive luciferase reporter cells; activation, % at 5 µM; 320,000 tested, 2.5% active; AID 2796, 2010; in the data active = activation above about 47%
hcDAF-12 act = H. contortus DAF-12 nuclear receptor activators, primary screen, cell-based, luminescence, HEK293, lit1-tk-luc reporter; HEK293 hcDAF-12 lit1-tk-luc reporter; 0% DMSO, 100% Δ7-dafachronic acid; activation, % at 6.8 µM; 370,000 tested, 1.4% active; AID 652067, 2013;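 active = activation above the mean of all tested compounds plus 3 SD, cut at about 5.5% in these data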
DAX1 inh-2 = DAX1 (NR0B1) inhibitors, primary screen, cell-based, HEK293, Gal4-DAX1, luciferase luminescence | 340,000 tested, 0.99% active | inhibition, % at 6.75 µM | Nuclear receptor subfamily 0 group B member 1 (Homo sapiens), P51843 | HEK293 Gal4-DAX1 luciferase reporter;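 active = inhibition above the mean over all tested compounds plus 3 SD, cut at about 4.2% in these data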;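 note: inhibition shows as a rise in luminescence from relieved DAX1 repression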
Target sequence (P51843 207-470 limits assumed): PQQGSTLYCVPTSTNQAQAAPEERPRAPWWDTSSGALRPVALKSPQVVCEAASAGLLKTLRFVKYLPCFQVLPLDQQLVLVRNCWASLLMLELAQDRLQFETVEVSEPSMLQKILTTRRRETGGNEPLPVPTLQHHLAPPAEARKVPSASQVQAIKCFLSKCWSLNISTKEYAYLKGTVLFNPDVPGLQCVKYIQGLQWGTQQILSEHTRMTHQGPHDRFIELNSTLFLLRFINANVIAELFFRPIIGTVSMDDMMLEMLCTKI
Numbers stand for hits; . = inactive; / = no result given. Most compounds without a hit are left out; they make up all but 5.7% or so of the library.

SMILES | hgDAF12 agonist | DAX1 inh-1 | ssDAF-12 act | AHR act | hcDAF-12 act | DAX1 inh-2
O=C(c1cccc(OC2CCN(Cc3ccc(F)cc3)CC2)c1)N1CCCC1 | . | . | . | / | . | .
COc1ccccc1N=Nc1ccc(O)c2ncccc12 | . | . | . | 50.8 | . | .
NC(=O)c1ncn([C@@H]2O[C@H](C(=O)N[C@H](Cc3c[nH]c4ccccc34)C(=O)N3CCN(CC(=O)N4CCCC4)CC3)[C@@H](O)[C@H]2O)n1 | . | . | . | / | . | /
N#CCC(=O)N1CCN(C=O)CC1 | . | . | . | . | . | 4.7
NC(=O)c1cc2ccccc2o/c1=N/NC(=O)c1ccccc1 | . | . | . | 50.8 | . | .
CSc1ccc(Cn2c(C)c(C(=O)NCc3ccc4c(c3)OCO4)sc2=O)cc1 | . | . | . | / | . | /
CCN(Cc1cc(=O)[nH]c2ccccc12)C(=O)C(C)C | . | . | 0.9 | . | . | .
COc1ccc(OC)c2sc(NNC(=O)C3COc4ccccc4O3)nc12 (centres undefined) | . | . | . | 57.4 | . | .
COc1ccc(C(=O)NCc2ccc(OCCN(C)C)cc2)cc1OC | . | . | . | . | 5.6 | .
COc1ccc2nc(SCC(=O)N3CCNC3=O)[nH]c2c1 | 11 | . | . | . | . | .
CCc1nnc(NC(=O)c2oc3ccc(Br)cc3c2C)s1 | . | . | . | . | . | .
CC(=O)c1coc2c1cc(O)c1ccccc12 | . | . | . | . | . | .
O=C(NC1CC1)c1ccc(N2CCCCC2)c([N+](=O)[O-])c1 | . | . | . | . | . | .
CCN1CCCC1CNC(=O)Cn1cc2c(n1)CCC(C)C2 (centres undefined) | . | . | . | . | . | 4.5
COc1ccc(-n2nc(C(=O)NCC(=O)N3CCCCC3)c3ccccc3c2=O)cc1 | . | . | . | . | . | .
CC(C)(C)c1ccc(-c2cc(-c3ccccc3O)[nH]n2)cc1 | . | . | . | . | . | .
O=C(CC1(O)C(=O)Nc2ccccc21)c1ccccc1O (centres undefined) | . | . | . | . | . | .
C[C@H](CO)N1C[C@H](C)[C@@H](CN(C)Cc2ccncc2)Oc2ccc(NC(=O)Cn3cnnn3)cc2C1=O | . | . | . | . | . | .
CC(=O)NC12CC3CC(C1)CC(C(=O)N1CCN(S(=O)(=O)c4ccccc4C#N)CC1)(C3)C2 | . | . | . | / | . | .
C/C(=N\Nc1ccccn1)c1ccc2c(c1)OCO2 | . | . | . | 59 | . | .
Cc1nc(N/N=C\c2ccc3c(c2)OCO3)sc1C | . | . | . | 75 | . | .
CCN(CC)C(CNC(=O)CSc1nnnn1-c1c(C)cccc1C)c1ccco1 (centres undefined) | . | 3.6 | . | / | . | .
Cc1ccc(NC(=O)/C=C/c2ccco2)nc1 | . | 6.5 | 1.6 | . | 6.5 | .
Brc1cc(Br)c2nc(-c3cccs3)ccc2c1 | . | . | . | 52 | . | .
CC(C)N1C(=O)c2ccccc2NC(=O)C1C(=O)NCc1cccc(C(F)(F)F)c1 (centres undefined) | . | . | . | / | . | /
SMILES | hgDAF12 agonist | DAX1 inh-1 | ssDAF-12 act | AHR act | hcDAF-12 act | DAX1 inh-2
Clc1ccc(-c2cc(-c3ccccc3)on2)cc1 | . | . | . | . | . | .
Cc1ccc(N=Nc2ccc(O)c3ncccc23)cc1 | . | . | . | 47.3 | . | .
CCOC(=O)N1CCN(c2ncnc3c2cnn3-c2ccc(OC)cc2)CC1 | . | . | . | / | . | .
COC(=O)c1cccc(N(CC(=O)NC2CCCCC2)C(=O)CNC(=O)c2cccs2)c1 | . | . | . | . | . | .
CCCCN1C(=O)N(c2ccc(Cl)cc2)C(C)(O)CC1(C)C (centres undefined) | . | . | . | . | . | 4.5
Cc1cccc(NC(=O)C(CC(C)C)NC(=O)C2CCC(C)CC2)n1 (centres undefined) | . | . | . | . | . | .
COc1ccccc1-c1nnc(SCC(=O)Nc2ccc(Cl)cc2Cl)o1 | . | . | . | 57 | . | .
CC(=O)CSc1nnc(-c2ccc(S(=O)(=O)N3CCCC3)cc2)n1C | . | . | . | . | . | .
CCN(CC)C(=S)Nc1c(C)n(C)n(-c2ccccc2)c1=O | . | . | . | . | . | 4.5
CC(C)c1nnc(NC(=O)COc2ccc3ccccc3c2)s1 | . | . | . | . | . | .
COc1ccc(OCCC(=O)OCC(=O)NC(=O)NC2CCCCC2)cc1 | . | . | . | . | . | .
COC(=O)c1ccc(NC(=O)C[n+]2ccccc2)cc1 | . | . | 1.8 | . | . | .
O=C(NCCc1c[nH]c2ccccc12)c1cccc(S(=O)(=O)Nc2ccccc2Cl)c1 | . | . | 1.1 | . | 6.0 | .
O=C(NCc1ccc(Cl)cc1)c1csc(-c2cccnc2)n1 | . | . | . | 52.4 | . | .
CCOC(=O)c1c(C)nc(-c2ccccc2)nc1NC(C)=O | . | . | . | . | . | .
Cc1ccc2nc(SCC(=O)NCc3cccs3)[nH]c2c1 | . | . | . | 49 | . | .
CCn1c(=NC(=O)C2COc3ccccc3O2)sc2c(OC)ccc(OC)c21 (centres undefined) | . | . | . | . | . | .
CCC(CC)CN1CCN=C1Nc1ccccc1 | . | . | . | . | . | .
CC(C)C(=O)COc1c2occc2cc2ccc(=O)oc12 | . | . | . | . | . | .
COc1ccc(C2=NN(C(C#N)c3ccc(OC)cc3)C(c3ccccc3)C2)cc1 (centres undefined) | 13 | . | . | 54 | 6.4 | 5.4
O=C(O)Cn1ccc2ccccc21 | . | . | . | . | 5.7 | .
COc1ccc(C2NC(C(=O)O)Cc3c2[nH]c2ccccc32)cc1CN1CCN(c2ccc(F)cc2)CC1 (centres undefined) | . | . | . | . | . | .
COc1cccc(C(=O)NN2CC(O)=C(c3nc(C)cs3)C2=N)c1 | . | . | . | 53 | . | .
Cc1cc(Oc2ccccc2)nc(-c2ccccc2)n1 | . | . | . | . | . | .
COC(=O)c1csc2c(C(F)(F)F)cc(N3CCN(C(=O)Nc4ccccc4)CC3)nc12 | . | . | . | . | . | .
O=c1c2cc(Cl)ccc2[nH]c(=S)n1Cc1ccco1 | . | . | . | . | . | .
CCc1ccc(NC(=O)c2cc(S(=O)(=O)N3CCCC3)c[nH]2)cc1 | / | / | / | . | / | .
